Test results taken from PubChem BioAssay (Tox21).
Records with an inconclusive call do not appear. The source made the active and inactive calls. Unless noted, calls follow the shape of the dose curve; as a rule, active = well fitted curve in the direction sought with a large enough effect in the repeat runs; inconclusive = weak or mixed curves; inactive = no such curve, though single readings can be large; an effect the other way counts as inactive or inconclusive.

How the values were obtained:
[1] = qHTS assay to identify small molecule agonists of the hypoxia (HIF-1) signaling pathway - cell viability counter screen (AID 1224844; calls by dose curve; also: nearly all actives have a fitted effect of over 50% in size)
Procedure, shortened: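 Cytotoxicity was measured in parallel with the HRE-driven beta-lactamase readout: after 17 hrs of compound exposure at 37C, HRE-bla ME-180 cells received CellTiter-Glo and luminescence was recorded 30 min later.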

[2] = qHTS assay to identify small molecule agonists of H2AX (AID 1224845; active = well fitted activation curve with a large enough effect in the signal ratio in the repeat runs, not every such curve was filed as active; the % refers to the signal ratio)
Procedure, shortened: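 Phospho-H2AX Ser139 measured by HTRF (ex 320 nm; em 665 and 620 nm) after 24 hr antibody incubation. Compounds, 15 concentrations, 0.76% DMSO, were applied to CHO-K1 cells for 3hr at 37C before lysis.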

[3] = qHTS assay to identify small molecule agonists of the hypoxia (HIF-1) signaling pathway (AID 1224846; active = well fitted activation curve with a large enough effect in the signal ratio in the repeat runs, not every such curve was filed as active; the % refers to the signal ratio)
Procedure, shortened: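 Compounds from the Tox21 10K library, dissolved in DMSO, are tested for induction of a hypoxia response element–controlled beta-lactamase reporter in ME-180 cells. Exposure lasts 17 hrs at 37C after a 5 hr settling period, followed by CCF4-AM FRET substrate.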

[4] = qHTS assay to identify small molecule antagonists of the estrogen related receptor (ERR) signaling pathway from Tox21 library (AID 1224848); also: nearly all actives have a fitted effect of over 50% in size
Procedure, shortened: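 ERR cell line, 2,000 cells/well. 6 h settle, then compound (DMSO) added; 18 h at 37 C; ONE-Glo luminescence after 30 min RT.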

[5] = qHTS assay to identify small molecule agonists of the estrogen related receptor (ERR) signaling pathway from Tox21 library (AID 1224849; calls by dose curve; also: nearly all actives have a fitted effect of over 15% in size); conditions: ERR reporter cell line, ONE-Glo luciferase, 18 h; at 92.4 µM (top of the series) unless noted
Procedure, shortened: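 Cells carrying the ERR reporter were plated and allowed to settle for 6 h, exposed to library compounds for 18 h at 37 C, then lysed with ONE-Glo and luminescence measured.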

[6] = qHTS RealTime-Glo MT Cell Viability Assay in HepG2 cells - 24 hour (AID 1224867); also: nearly all actives have a fitted effect of over 50% in size
Procedure, shortened: (§1)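 Real-time, nonlytic viability: 600 HepG2 cells/well mixed with NanoLuc enzyme plus prosubstrate; 5 h settle, compound (DMSO) added by pintool; luminescence monitored over 40 h at 37 C.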

[7] = qHTS RealTime-Glo MT Cell Viability Assay in HEK293 cells - 32 hour (AID 1224868); also: top concentration of the series differs between compounds; nearly all actives have a fitted effect of over 50% in size
Procedure, shortened: (§2)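 Cells + reagent dispensed (600 cells/well, HEK293) → 5 h at 37 C/5% CO2 → 23 nL compound in DMSO pinned → 40 h at 37 C → luminescence read at 0, 8, 16, 24, 32, 40 h.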

[8] = A CellTox Green Cytotoxicity Assay to monitor cytotoxicity in HEK293 cells - 0 hour (AID 1224869); also: nearly all actives have a fitted effect of over 50% in size
Procedure, shortened: (§3)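 Cells (HEK293, 600/well) and dye reagent are dispensed together. After 5 h at 37 C, 23 nL compound is pinned in. Plates stay at 37 C for 40 h with fluorescence read at 0h, 8h, 16h, 24h, 32h and 40h.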

[9] = qHTS RealTime-Glo MT Cell Viability Assay in HepG2 cells - 40 hour (AID 1224870); also: nearly all actives have a fitted effect of over 50% in size
Procedure, shortened: (§4)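 Real-time viability: cells seeded at 600 per well together with NanoLuc and cell-permeant prosubstrate, compounds added after 5 h incubation. Luminescence tracked at 0, 8, 16, 24, 32 and 40 h of exposure.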

[10] = A CellTox Green Cytotoxicity Assay to monitor cytotoxicity in HEK293 cells - 40 hour (AID 1224871); also: nearly all actives have a fitted effect of over 45% in size
Procedure, shortened: as §3

[11] = qHTS RealTime-Glo MT Cell Viability Assay in HEK293 cells - 16 hour (AID 1224872)
Procedure, shortened: as §2

[12] = qHTS RealTime-Glo MT Cell Viability Assay in HepG2 cells - 8 hour (AID 1224873); also: nearly all actives have a fitted effect of over 55% in size
Procedure, shortened: as §4

[13] = qHTS RealTime-Glo MT Cell Viability Assay in HEK293 cells - 40 hour (AID 1224874); conditions: RealTime-Glo luminescence; max response: active compounds read low; also: nearly all actives have a fitted effect of over 50% in size
Procedure, shortened: (§5)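 Real-time viability in HEK293: signal arises when living cells convert a prosubstrate for NanoLuc in the medium, so luminescence tracks viable cell number. Compound (23 nL, DMSO) added 5 h post-seeding; kinetic reads at 0–40 h, 37 C.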

[14] = A CellTox Green Cytotoxicity Assay to monitor cytotoxicity in HEK293 cells - 24 hour (AID 1224875); also: nearly all actives have a fitted effect of over 45% in size
Procedure, shortened: as §3

[15] = A CellTox Green Cytotoxicity Assay to monitor cytotoxicity in HepG2 cells - 16 hour (AID 1224876); also: nearly all actives have a fitted effect of over 45% in size
Procedure, shortened: (§6)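 Cells and non-lytic dye reagent are dispensed together (600 HepG2 cells/well) and incubated 5 h before DMSO compound transfer. Kinetic fluorescence is then recorded in the same wells during 40 h at 37 C.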

[16] = qHTS RealTime-Glo MT Cell Viability Assay in HepG2 cells - 32 hour (AID 1224877); also: nearly all actives have a fitted effect of over 55% in size
Procedure, shortened: as §1

[17] = A CellTox Green Cytotoxicity Assay to monitor cytotoxicity in HepG2 cells - 24 hour (AID 1224878); also: nearly all actives have a fitted effect of over 45% in size
Procedure, shortened: as §6

[18] = A CellTox Green Cytotoxicity Assay to monitor cytotoxicity in HepG2 cells - 40 hour (AID 1224879); also: nearly all actives have a fitted effect of over 40% in size
Procedure, shortened: as §6

[19] = qHTS RealTime-Glo MT Cell Viability Assay in HEK293 cells - 0 hour (AID 1224880)
Procedure, shortened: as §5

[20] = qHTS assay to identify small molecule agonists of H2AX - cell viability counter screen (AID 1224847; calls by dose curve; also: top concentration of the series differs between compounds; nearly all actives have a fitted effect of over 30% in size)
Procedure, shortened: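 Compounds tested at 15 concentrations were incubated 3 hr at 37C with wild-type CHO-K1 cells; cellular ATP-based luminescence (CellTiter-Glo) indicated viability.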
% is scaled to controls: 0 for no effect and ±100 for the full control effect.

Cc1ccc(S(=O)(=O)O)c(C)c1
inactive: outcome [1] | outcome [2] | outcome [3] | Potency [4] | activity change, positive = activation [5] 16.9% | outcome [6] | Potency [7] | outcome [8] | outcome [9] | Potency [10] | Potency [11] | outcome [12] | max response [13] 3.15% | outcome [14] | outcome [15] | outcome [16] | outcome [17] | Potency [18] | Potency [19]

CCCC(=O)C(C)=O
inactive: outcome [1] | outcome [2] | outcome [3] | Potency [4] | activity change, positive = activation [5] 7.37% | outcome [6] | Potency [7] | outcome [8] | outcome [9] | Potency [10] | Potency [11] | outcome [12] | max response [13] -1.51% | outcome [14] | outcome [15] | outcome [16] | outcome [17] | Potency [18] | Potency [19]

O=C(NCC(O)CO)c1c(I)c(C(=O)NCC(O)CO)c(I)c(N(CCO)C(=O)CO)c1I (stereo unspecified)
inactive: outcome [1] | outcome [2] | Potency [20] | Potency [4] | activity change, positive = activation [5] 5.02% [at 42.5 µM] | outcome [6] | Potency [7] | outcome [8] | outcome [9] | Potency [10] | Potency [11] | outcome [12] | max response [13] 8.98% | outcome [14] | outcome [15] | outcome [16] | outcome [17] | Potency [18] | Potency [19]

COC(=O)C1CC(=O)C(C(=O)OC)CC1=O (stereo unspecified)
inactive: activity change, negative = cytotoxicity [1] 4.68% [at 6.97 µM] | activation (H2AX phosphorylation) [2] 1.21% [at 14 µM] | activation [3] 0.935% [at 7.01 µM] | activity, negative = inhibition [4] -0.445% [at 8.39 µM] | activity change, positive = activation [5] -0.229% [at 8.39 µM] | activity change, negative = cytotoxicity [6] 1.03% [at 6.97 µM] | activity change, negative = cytotoxic [7] 1.1% [at 6.97 µM] | cytotoxicity [8] -3.09% [at 6.97 µM] | cytotoxicity increase [10] 1.85% [at 6.97 µM] | activity change, negative = cytotoxicity [11] 7.32% [at 6.97 µM] | viability change, negative = cytotoxic [12] -14.8% [at 6.97 µM] | max response [13] -0.164% | activity change [14] 2.42% [at 6.97 µM] | cytotoxicity increase [15] -5.58% [at 6.97 µM] | activity change, negative = cytotoxic [16] 12.6% [at 6.97 µM] | cytotoxicity [17] -7.82% [at 6.97 µM] | cytotoxicity increase [18] -13.2% [at 6.97 µM]

CC(C)(C)NC(N)=O
inactive: outcome [1] | outcome [2] | outcome [3] | Potency [4] | activity change, positive = activation [5] 2.65% | outcome [6] | Potency [7] | outcome [8] | outcome [9] | Potency [10] | outcome [12] | max response [13] 1.11% | outcome [15] | outcome [16] | outcome [17] | Potency [18] | Potency [19]

NNc1nnc(NN)c2ccccc12
inactive: outcome [1] | outcome [2] | outcome [3] | outcome [6] | Potency [7] | outcome [8] | outcome [9] | Potency [10] | Potency [11] | max response [13] 0.221% | outcome [14] | outcome [15] | outcome [16] | outcome [17] | Potency [18] | Potency [19]

CCCCCOC(=O)CCC
inactive: outcome [1] | outcome [2] | outcome [3] | Potency [4] | activity change, positive = activation [5] 10.4% | outcome [6] | Potency [7] | outcome [8] | outcome [9] | Potency [10] | outcome [12] | max response [13] -0.243% | outcome [15] | outcome [16] | outcome [17] | Potency [18]

CC(C)CC(=O)O
inactive: outcome [1] | outcome [2] | outcome [3] | Potency [4] | activity change, positive = activation [5] 4.14% | outcome [6] | Potency [7] | outcome [8] | outcome [9] | Potency [10] | Potency [11] | outcome [12] | max response [13] 6.56% | outcome [14] | outcome [15] | outcome [16] | outcome [17] | Potency [18] | Potency [19]

O=C1c2ccccc2C(=O)c2cc(S(=O)(=O)O)ccc21
inactive: outcome [1] | outcome [2] | outcome [3] | Potency [20] | outcome [6] | outcome [8] | outcome [9] | Potency [10] | outcome [12] | outcome [14] | outcome [15] | outcome [16] | outcome [17] | Potency [18] | Potency [19]

CC(=O)Nc1cccc(C)c1
inactive: outcome [1] | outcome [2] | outcome [3] | Potency [20] | outcome [6] | outcome [8] | outcome [9] | Potency [10] | outcome [14] | outcome [15] | outcome [16] | outcome [17] | Potency [18] | Potency [19]
